This is an account of results in the supplement of paper PMC7830784.

Structures are written as SMILES. Structures can show the parent of a compound that is named as a salt.

For the experiment, the system named is Brugia pahangi adult female. As to the kind of experiment: IC50 motility inhibition on day 3. The conditions noted are these: 3 days. As to the method: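 Single adult female Brugia pahangi worms in 24-well plates (RPMI-1640, 5% FBS, 37 °C) were treated with 10 µM of each compound from a 2121-drug library (4 replicates; 1% DMSO vehicle and 10 µM auranofin controls). Motility was recorded with WormAssay dark-field imaging, and % inhibition of motility on day 3 is relative to vehicle. IC50 values for selected hits come from a 6-point dilution series (30 to 0.1 µM) fitted in GraphPad Prism.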
For `O=C1c2cccc(O)c2C(=O)c2c(O)cccc21` [dantron], the “IC50 motility inhibition on day 3” value stood at 18.3 µM. The result for `COc1cc(NC(C)CCCN)c2ncccc2c1` (stereo not given) [primaquine diphosphate] reads 5.06 µM; that for `CSc1ccc2c(c1)N(CCC1CCCCN1C)c1ccccc1S2` (stereo not given) [Thioridazine hydrochloride], 8.08 µM.

As to `CCCCCCCCNC(C)C(O)c1ccc(SC(C)C)cc1` (stereo not given) [suloctidil], the “IC50 motility inhibition on day 3” value worked out at 3.66 µM. Turning to `C[n+]1c2cc(N)ccc2cc2ccc(N)cc21` [acriflavinium hydrochloride], the “IC50 motility inhibition on day 3” value amounted to 4.62 µM. As for `CN(C)c1ccc(C(=C2C=CC(=[N+](C)C)C=C2)c2ccc(N(C)C)cc2)cc1` [gentian violet], the “IC50 motility inhibition on day 3” value was found to be 0.3 µM. In the case of `CC[n+]1c(-c2ccccc2)c2cc(N)ccc2c2ccc(N)cc21` [homidium bromide] it was 5.43 µM; in that of `O=C(CCN1CCC(c2ccccc2)C1)c1ccc2c(c1)OCCO2` (stereo not given) [Proroxan], 8.53 µM. With `Cc1cc(C(C)(C)CC(C)(C)C)ccc1OCCOCC[N+](C)(C)Cc1ccccc1` [methylbenzethonium chloride], the “IC50 motility inhibition on day 3” value was 3.46 µM. The result for `N=C(NCCCCCCNC(=N)NC(=N)Nc1ccc(Cl)cc1)NC(=N)Nc1ccc(Cl)cc1` [chlorhexidine] reads 9.13 µM; that for `CCCCC(CC)COC(=O)CC(C(=O)OCC(CC)CCCC)S(=O)(=O)O` (stereo not given) [docusate sodium], 0.294 µM. As for `COC(=O)C1=C(C)NC(C)=C(C(=O)OC(C)C)C1c1cccc2nonc12` (stereo not given) [isradipine], the “IC50 motility inhibition on day 3” value is 2.75 µM. Consider `Clc1ccc(CSC(Cn2ccnc2)c2ccc(Cl)cc2Cl)cc1` (stereo not given) [sulconazole nitrate], for which the “IC50 motility inhibition on day 3” value turned out to be 4.62 µM. The result for `Oc1c(Cl)cc(Cl)cc1Sc1cc(Cl)cc(Cl)c1O` [bithionol] reads 6.1 µM.

For `O=C1CN(/N=C/c2ccc([N+](=O)[O-])o2)C(=O)N1` [nitrofurantoin], the “IC50 motility inhibition on day 3” value was determined as 11.6 µM.

Turning to `CC(C)/N=c1\cc2n(-c3ccc(Cl)cc3)c3ccccc3nc-2cc1Nc1ccc(Cl)cc1` [clofazimine], the “IC50 motility inhibition on day 3” value was > 30 µM. In the case of `Cc1cc2nc3c(=O)[nH]c(=O)nc-3n(C[C@H](O)[C@H](O)[C@H](O)CO)c2cc1C` [riboflavin] it was 16 µM; in that of `O=C(Nc1ccc([N+](=O)[O-])cc1Cl)c1cc(Cl)ccc1O` [niclosamide], 1.17 µM.

`Clc1ccc(C(Cn2ccnc2)OCc2ccsc2Cl)c(Cl)c1` (stereo not given) [tioconazole]: the “IC50 motility inhibition on day 3” value amounted to 3.18 µM. The result for `Oc1ccc(Cl)c2cccnc12` [cloxyquin] reads 4.9 µM; that for `Cc1cc(/C=C/c2ccc3cc(N(C)C)ccc3[n+]2C)c(C)n1-c1ccccc1` [pyrvinium pamoate], < 0.1 µM; that for `Clc1ccccc1C(c1ccccc1)(c1ccccc1)n1ccnc1` [clotrimazole], 5.5 µM. In the case of `CN(C)c1ccc2nc3ccc(=[N+](C)C)cc-3sc2c1` [methylene blue] it was 1.06 µM; in that of `CC(=O)OC[C@H]1O[C@@H]([S-])[C@H](OC(C)=O)[C@@H](OC(C)=O)[C@@H]1OC(C)=O.CCP(CC)CC.[Au+]` [Auranofin], 0.7 µM. Take `CCCCCCCCCc1ccc(OCCOCCOCCOCCOCCOCCOCCOCCOCCO)cc1` [nonoxynol-9]: the “IC50 motility inhibition on day 3” value is 3.24 µM. On to `C1CCC(C(CC2CCCCN2)C2CCCCC2)CC1` (stereo not given) [perhexiline maleate], for which the “IC50 motility inhibition on day 3” value is 7.46 µM. In the case of `Oc1c(I)cc(Cl)c2cccnc12` [clioquinol] it was 2.61 µM. In the case of `Oc1c(I)cc(I)c2cccnc12` [iodoquinol] it was 1.9 µM. Turning to `O=C(Nc1ncc([N+](=O)[O-])s1)c1ccccc1O` [Tizoxanide], the “IC50 motility inhibition on day 3” value stood at 3.4 µM. The result for `O=C1C(O)=C([C@H]2CC[C@H](c3ccc(Cl)cc3)CC2)C(=O)c2ccccc21` [atovaquone] reads 4.16 µM; that for `COC(=O)C1=C(C)NC(C)=C(C(=O)OCC(C)C)C1c1ccccc1[N+](=O)[O-]` (stereo not given) [nisoldipine], 9.81 µM; that for `CC(=O)Oc1ccccc1C(=O)Nc1ncc([N+](=O)[O-])s1` [nitazoxanide], 5.78 µM.

On to `O=[N+]([O-])c1ccc(O)c2ncccc12` [nitroxoline], for which the “IC50 motility inhibition on day 3” value turned out to be 6.7 µM.

`CCCCCCCCCCCCC[N+](C)(C)Cc1ccccc1` [benzalkonium chloride]: the “IC50 motility inhibition on day 3” value stood at 1.9 µM.

Consider `Clc1ccc(Cn2c(CN3CCCC3)nc3ccccc32)cc1` [clemizole hydrochloride], for which the “IC50 motility inhibition on day 3” value stood at 6.51 µM. For `C[n+]1cc2c3c(ccc2c2ccc4cc5c(cc4c21)OCO5)OCO3` [Sanguinarine chloride], the “IC50 motility inhibition on day 3” value came out at 6.08 µM.

Turning to `CC(C)(C)CC(C)(C)c1ccc(OCCOCC[N+](C)(C)Cc2ccccc2)cc1` [benzethonium chloride], the “IC50 motility inhibition on day 3” value was determined as 1.4 µM. In the case of `Oc1c(Cl)cc(Cl)c2cccnc12` [chloroxine], the “IC50 motility inhibition on day 3” value came to 0.803 µM.

As to `CC1=CC(=O)c2ccccc2C1=O` [menadione], the “IC50 motility inhibition on day 3” value turned out to be 4.23 µM. In the case of `Clc1ccc(COC(Cn2ccnc2)c2ccc(Cl)cc2Cl)cc1` (stereo not given) [econazole nitrate], the “IC50 motility inhibition on day 3” value was found to be 3.97 µM.
